Measurements taken from PubChem BioAssay (NCATS).
Inconclusive results are not listed. Calls of active or inactive are those of the source. Unless noted, calls come from the whole dose curve; as a rule, active = well fitted curve in the direction sought with a large enough effect; inconclusive = small, poorly fitted or top-dose-only effect, or another doubt; inactive = no such curve, though single readings can be large; an effect the other way counts as inactive or inconclusive.

How the values were obtained:
[1] = molecular target: Protein phosphatase 1D (Homo sapiens) (UniProt O15297); assay: RapidFire Mass Spectrometry qHTS Assay for Modulators of WT P53-Induced Phosphatase 1 (WIP1) (AID 1347424);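 note: series mostly up to about 63 µM; plate controls were DMSO wells for no effect and GSK830371 inhibitor control at 10 µM for full effect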
Sequence of Protein phosphatase 1D (Homo sapiens) (O15297 whole entry, looked up): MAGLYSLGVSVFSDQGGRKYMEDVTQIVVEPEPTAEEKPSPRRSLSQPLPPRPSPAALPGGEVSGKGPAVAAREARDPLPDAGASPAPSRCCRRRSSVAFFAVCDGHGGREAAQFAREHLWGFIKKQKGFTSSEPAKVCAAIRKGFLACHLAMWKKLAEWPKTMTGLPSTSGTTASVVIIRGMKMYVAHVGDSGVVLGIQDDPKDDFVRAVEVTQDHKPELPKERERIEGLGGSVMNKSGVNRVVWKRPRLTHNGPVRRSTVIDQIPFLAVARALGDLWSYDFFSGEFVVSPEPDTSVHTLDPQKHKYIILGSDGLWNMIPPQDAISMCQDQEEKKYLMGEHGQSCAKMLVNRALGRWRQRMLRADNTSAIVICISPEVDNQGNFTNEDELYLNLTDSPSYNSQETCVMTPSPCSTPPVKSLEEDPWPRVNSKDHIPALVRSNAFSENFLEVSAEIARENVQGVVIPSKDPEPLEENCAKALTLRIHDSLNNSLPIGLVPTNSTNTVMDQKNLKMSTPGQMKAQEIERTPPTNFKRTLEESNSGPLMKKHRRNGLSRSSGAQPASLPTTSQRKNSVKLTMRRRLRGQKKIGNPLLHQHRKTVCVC
In short: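 RapidFire MS readout of dephosphorylated VEPPL-S-QETFS product, with 1 uM isotope-labelled peptide standard. Reaction: 10 nM WIP1, 2 uM phosphopeptide substrate, 5 min, room temperature, after 1 h compound preincubation; stopped with 0.5% formic acid.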

[2] = molecular target: Protein phosphatase 1D (Homo sapiens) (UniProt O15297); assay: Rhodamine-PBP qHTS Assay for Modulators of WT P53-Induced Phosphatase 1 (WIP1) (AID 1347425); note: % of control where 0% means no effect
In short: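 Read-out: Rhodamine-PBP fluorescence (ex 525/em 598 nm) for released Pi, read each minute for 11 min after adding 10 uM VEPPL-pS-QETFS; signal taken as f1 minus pre-substrate f0. Enzyme 5 nM WIP1 with 1 hr room-temperature compound preincubation.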

[3] = Validation qHTS assay for inhibitors of Activation Induced Cytidine Deaminase (AID): UDG Counterscreen signal (AID 1347427); note: 0% is about no effect
In short: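 Fluorescence at 560 nm excitation, 665 nm emission reports UDG signal after 250 mM NaOH (2x) addition and 30 min. Enzymes (AID 1 uM, UDG 2 U/mL, at 4/3x) preincubated 10 min with compound, then 4 h with 4x 250 nM DJC20/DJC23 substrate at room temperature.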

[4] = molecular target: Single-stranded DNA cytosine deaminase (Homo sapiens) (UniProt Q9GZX7); assay: Validation qHTS assay for inhibitors of Activation Induced Cytidine Deaminase (AID): AID signal (AID 1347429); note: % is set by controls: 0 for no effect and ±100 for the full control effect
Sequence of Single-stranded DNA cytosine deaminase (Homo sapiens) (Q9GZX7 whole entry, looked up): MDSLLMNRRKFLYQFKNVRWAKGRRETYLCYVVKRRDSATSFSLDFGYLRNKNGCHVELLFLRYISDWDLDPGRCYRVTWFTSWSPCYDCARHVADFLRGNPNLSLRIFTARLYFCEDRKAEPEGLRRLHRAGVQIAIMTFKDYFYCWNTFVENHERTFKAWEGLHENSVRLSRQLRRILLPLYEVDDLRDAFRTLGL
In short: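 Compounds (final up to 114 uM) preincubated with AID plus UDG; 250 nM DJC20/DJC23 substrate mix (4x stock) added, 4 hr at room temperature, then NaOH, 30 min. Read 1 fluorescence at 540 nm excitation, 590 nm emission.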

[5] = Primary qHTS for inhibitors of La Crosse Virus (LACV) - induced cell death in SH-SY5Y cells (AID 1508616);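 note: top concentration of the series differs between compounds; 0% = infected DMSO wells and 100% = uninfected DMSO wells; higher means more rescue of cells from virus-induced death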
In short: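 Rescue of virus-induced death was read as ATPLite luminescence after 6 days at 37C, scaled between DMSO wells with LACV and without virus. Cells were SH-SY5Y, 6000/well, infected at 0.01 MOI after compound addition.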

[6] = Primary qHTS for small molecule stabilizers of the endoplasmic reticulum resident proteome: Secreted ER Calcium Modulated Protein (SERCaMP) assay (AID 1508630); note: % is set by controls: 0 for no effect and ±100 for the full control effect
In short: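 The SH-SY5Y reporter protocol was run at 3 concentrations up to 38.3 uM (primary) or 11 concentrations (follow-up): 16 h compound, 100 nM thapsigargin for 4 h, then extracellular luciferase luminescence.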

[7] = A High-Content qHTS Against Drug Library for the Identification of Small Molecules that Inhibit DYT1 Early Onset Primary Dystonia-Associated Cell Pathology (AID 1645839; calls by dose curve; note: potency is the fitted concentration of half-maximal effect; for % pathology change, negative = correction: series mostly up to about 46 µM)
In short: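 Cells were seeded and left for 24 h, then dosed with compound alongside tetracycline induction of mutant EGFP-TorsinA. They were incubated for 48 h, fixed in 4% paraformaldehyde, permeabilized and imaged for mislocalization (%pathology) and cell count.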

Papain (Carica papaya) = Papain (Carica papaya) (UniProt P00784); assay: Primary qHTS assay for inhibitors of the protease papain (AID 1645873);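 note: papain turnover of Z-FR-AMC read as the AMC fluorescence gain over 10 min; series mostly up to about 50 µM; % is set by controls: 0 for no effect and ±100 for the full control effect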
Sequence of Papain (Carica papaya) (P00784 whole entry, looked up, the tested form may be a part): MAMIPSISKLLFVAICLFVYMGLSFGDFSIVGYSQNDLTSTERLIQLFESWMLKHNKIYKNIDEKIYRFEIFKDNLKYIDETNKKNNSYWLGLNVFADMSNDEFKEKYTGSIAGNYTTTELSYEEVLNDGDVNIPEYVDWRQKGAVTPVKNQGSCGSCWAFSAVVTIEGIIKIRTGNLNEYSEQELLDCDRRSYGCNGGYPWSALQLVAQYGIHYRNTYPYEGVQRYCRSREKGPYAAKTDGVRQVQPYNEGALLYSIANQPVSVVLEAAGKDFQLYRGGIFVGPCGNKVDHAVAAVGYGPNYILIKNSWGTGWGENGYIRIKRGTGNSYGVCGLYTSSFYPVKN

[8] = Primary qHTS for inhibitors of nuclear receptor binding SET domain protein 2 (NSD2) in an isogenic RCH-ACV NSD2 p.E1099K mutant (9B) (AID 1645876); note: nearly all actives have a fitted effect of over 70% in size; note: potency is the fitted concentration of half-maximal effect
[9] = Primary qHTS for inhibitors of nuclear receptor binding SET domain protein 2 (NSD2) in an RCH-ACV wild type WT cells (2C) (AID 1645877); note: nearly all actives have a fitted effect of over 70% in size; note: potency is the fitted concentration of half-maximal effect
[10] = molecular target: Calcium and integrin-binding protein 1 (Homo sapiens) (UniProt Q99828); assay: Primary qHTS for Identification of Calcium Integrin Binding Protein 1 (CIB1) Competitor (AID 1508620);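 note: GST tagged CIB1 binding a fluorescein labelled alphaIIb integrin peptide tracer; top concentration of the series differs between compounds; % is set by controls: 0 for no effect and ±100 for the full control effect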
Sequence of Calcium and integrin-binding protein 1 (Homo sapiens) (Q99828 whole entry, looked up): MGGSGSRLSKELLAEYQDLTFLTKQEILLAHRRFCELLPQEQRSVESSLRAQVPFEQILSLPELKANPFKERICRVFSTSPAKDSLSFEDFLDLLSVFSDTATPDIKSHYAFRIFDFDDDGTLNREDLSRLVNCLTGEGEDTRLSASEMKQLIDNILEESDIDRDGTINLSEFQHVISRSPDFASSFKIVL
In short: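 Fluorescence polarization competition: GST-tagged CIB1 (1 uM final) preincubated with compound 15 min at room temperature, then FITC-labelled alphaIIb peptide (100 nM final) added. After 15 min at room temperature, polarization read at Ex 480/Em 540.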

[11] = molecular target: Cytochrome P450 2D6 (Homo sapiens) (UniProt P10635); assay: Cytochrome P450 family 2 subfamily D member 6 (CYP2D6) small molecule antagonists: luciferase biochemical (cell-free) qHTS assay (AID 1645840; active = well fitted curve in the direction sought with a large enough effect in the repeat runs; an effect the other way counts as inactive or inconclusive; note: nearly all actives have a fitted effect of over 55% in size; note: potency is the fitted concentration of half-maximal effect)
Sequence of Cytochrome P450 2D6 (Homo sapiens) (P10635 whole entry, looked up): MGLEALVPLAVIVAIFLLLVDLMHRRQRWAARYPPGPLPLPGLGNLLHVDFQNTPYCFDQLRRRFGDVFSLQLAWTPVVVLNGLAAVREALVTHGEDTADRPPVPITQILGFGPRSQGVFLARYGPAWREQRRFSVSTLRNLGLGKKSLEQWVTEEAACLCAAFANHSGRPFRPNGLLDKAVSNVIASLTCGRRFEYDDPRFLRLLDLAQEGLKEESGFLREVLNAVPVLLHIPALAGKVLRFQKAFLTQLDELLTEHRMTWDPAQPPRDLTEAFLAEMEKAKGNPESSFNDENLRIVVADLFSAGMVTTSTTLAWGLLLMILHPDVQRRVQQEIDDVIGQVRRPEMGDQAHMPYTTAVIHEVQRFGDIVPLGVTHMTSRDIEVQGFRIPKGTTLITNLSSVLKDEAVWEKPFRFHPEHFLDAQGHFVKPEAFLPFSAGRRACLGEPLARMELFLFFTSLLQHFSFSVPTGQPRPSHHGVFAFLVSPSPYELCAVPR
In short: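 P450-Glo CYP2D6 system: proluciferin substrate converted by enzyme to luciferin, read by luminescence proportional to activity. Enzyme-substrate mix with compound 10 min at room temperature, then NADPH regeneration 1 h before detection reagent.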

[12] = molecular target: Cytochrome P450 2C9 (Homo sapiens) (UniProt P11712); assay: Cytochrome P450 family 2 subfamily C member 9 (CYP2C9) small molecule antagonists: luciferase biochemical (cell-free) qHTS assay (AID 1645842; active = well fitted curve in the direction sought with a large enough effect in the repeat runs; an effect the other way counts as inactive or inconclusive; note: nearly all actives have a fitted effect of over 55% in size; note: potency is the fitted concentration of half-maximal effect)
Sequence of Cytochrome P450 2C9 (Homo sapiens) (P11712 whole entry, looked up): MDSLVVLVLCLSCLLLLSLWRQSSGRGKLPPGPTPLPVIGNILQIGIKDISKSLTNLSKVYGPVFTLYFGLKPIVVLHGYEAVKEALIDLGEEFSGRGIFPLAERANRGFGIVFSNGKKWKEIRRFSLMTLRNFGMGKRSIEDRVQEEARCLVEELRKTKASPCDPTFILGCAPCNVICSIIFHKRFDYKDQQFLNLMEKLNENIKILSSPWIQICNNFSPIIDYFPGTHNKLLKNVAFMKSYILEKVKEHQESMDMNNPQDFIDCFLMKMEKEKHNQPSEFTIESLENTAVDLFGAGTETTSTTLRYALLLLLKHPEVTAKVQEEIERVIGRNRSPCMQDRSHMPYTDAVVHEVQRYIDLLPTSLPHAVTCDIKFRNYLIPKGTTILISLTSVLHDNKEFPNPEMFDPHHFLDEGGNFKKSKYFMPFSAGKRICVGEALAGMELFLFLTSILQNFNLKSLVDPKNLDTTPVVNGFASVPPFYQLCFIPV
In short: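 P450-Glo CYP2C9 system: proluciferin substrate with enzyme in mix containing 0.4% BSA, 10 min at room temperature, then NADPH regeneration solution added and incubated 1 h at 37C. Detection reagent stopped reaction; luminescence read after 20 min as RLU.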

[13] = molecular target: Calcium and integrin-binding protein 1 (Homo sapiens) (UniProt Q99828); assay: Validation qHTS for Identification of Calcium Integrin Binding protein 1 (CIB1) Competitor (AID 1508618); note: % is set by controls: 0 for no effect and ±100 for the full control effect
In short: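 CIB1-GST (1 uM final) in 5 mM HEPES pH 7.4, 125 mM NaCl, 5 mM CaCl2, 0.01% Tween20 was preincubated 15 min at room temperature with compound (up to 114 uM), then FITC-alphaIIb peptide (100 nM) added for 15 min; fluorescence polarization read.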

[14] = Counterscreen qHTS for small molecule stabilizers of the endoplasmic reticulum resident proteome: GLuc-NoTag assay (AID 1508627);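 note: series mostly up to about 76 µM; 0% = thapsigargin alone and -100% = DMSO vehicle control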
In short: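 Counterscreen line: SH-SY5Y-GLuc-NoTag. Seed, 5 h; compound, 19 h; thapsigargin 100 nM, 4 h; 37C/5% CO2. Readout: secreted GLuc luminescence, coelenterazine 0.07x final, no lysis.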

[15] = Confirmatory qHTS for small molecule stabilizers of the endoplasmic reticulum resident proteome: Secreted ER Calcium Modulated Protein (SERCaMP) assay (AID 1508628); note: series mostly up to about 76 µM; % is set by controls: 0 for no effect and ±100 for the full control effect; nearly all actives have a fitted effect of over 40% in size
In short: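 Reporter secretion upon ER calcium depletion (100 nM thapsigargin, 4 h, 37C) is measured as medium luminescence with coelenterazine, after 16 h compound pretreatment of SH-SY5Y-GLuc-SERCaMP cells; primary at three concentrations up to 38.3 uM, follow-up at 11 (up to 76.6 uM).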

[16] = molecular target: Cytochrome P450 3A4 (Homo sapiens) (UniProt P08684); assay: Cytochrome P450 family 3 subfamily A member 4 (CYP3A4) small molecule antagonists: luciferase qHTS assay (AID 1645841; active = well fitted curve in the direction sought with a large enough effect in the repeat runs; an effect the other way counts as inactive or inconclusive; note: nearly all actives have a fitted effect of over 45% in size)
Sequence of Cytochrome P450 3A4 (Homo sapiens) (P08684 whole entry, looked up): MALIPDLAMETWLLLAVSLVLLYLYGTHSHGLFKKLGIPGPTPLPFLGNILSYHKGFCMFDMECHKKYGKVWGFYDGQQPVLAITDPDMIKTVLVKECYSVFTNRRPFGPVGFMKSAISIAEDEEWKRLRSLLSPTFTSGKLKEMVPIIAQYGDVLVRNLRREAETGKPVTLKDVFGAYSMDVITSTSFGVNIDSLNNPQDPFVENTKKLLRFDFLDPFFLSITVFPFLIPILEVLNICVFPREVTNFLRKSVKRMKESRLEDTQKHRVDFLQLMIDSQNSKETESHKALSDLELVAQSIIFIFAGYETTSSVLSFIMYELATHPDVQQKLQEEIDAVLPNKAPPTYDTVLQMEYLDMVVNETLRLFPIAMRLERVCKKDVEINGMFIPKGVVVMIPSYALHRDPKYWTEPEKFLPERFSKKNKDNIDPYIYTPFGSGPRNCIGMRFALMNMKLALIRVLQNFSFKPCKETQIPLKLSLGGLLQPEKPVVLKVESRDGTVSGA
In short: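 P450-Glo CYP3A4 enzyme with proluciferin substrate preincubated 10 min with compound at room temperature, then NADPH regeneration 1 h. Luciferin detection reagent added for 20 min; luminescence recorded. Ketoconazole positive control.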

OCCN1CCN(CCCN2c3ccccc3Sc3ccc(Cl)cc32)CC1
inactive: outcome [1] | outcome [2] | Potency [3] | Potency [4] | outcome [5] | Potency [6] | Potency (Papain (Carica papaya))
active: Potency [7] 3.98 µM | Potency [8] 8.41 µM | Potency [9] 9.44 µM

Cc1cc(CC(=O)O)n(C)c1C(=O)c1ccc(Cl)cc1
inactive: outcome [1] | outcome [2] | outcome [5] | outcome [10] | Potency [6] | Potency [7] | Potency [11] | Potency [12]

O=C1NC(=O)[C@@]2(CCOc3ccc(F)cc32)N1
inactive: outcome [1] | outcome [2] | outcome [5] | outcome [13] | outcome [10] | Potency [6] | Potency [7] | Potency [11] | Potency [12] | Potency (Papain (Carica papaya)) | Potency [8] | Potency [9]

CC(C)(C)C(=O)C(Oc1ccc(Cl)cc1)n1ccnc1 (centres undefined)
inactive: outcome [1] | outcome [2] | outcome [5] | outcome [10] | Potency [6] | Potency [7]
active: Potency [11] 17.4 µM | Potency [12] 2.75 µM

C=CCn1c(=O)n([C@@H]2O[C@H](CO)[C@@H](O)[C@H]2O)c2nc(N)[nH]c(=O)c21
inactive: outcome [1] | outcome [2] | outcome [5] | outcome [10] | Potency [14] | Potency [15] | Potency [7] | Potency [11] | Potency [12] | Potency [8] | Potency [9]

c1ccc2c(CC3=NCCN3)cccc2c1
inactive: outcome [1] | outcome [2] | outcome [5] | outcome [10] | Potency [6] | Potency [7] | outcome [16] | Potency [12] | Potency [8]
active: Potency [11] 15.5 µM

NC(N)=NCCC[C@H](N)C(=O)O
inactive: activity change, negative = inhibition [1] -3.57% [at 6.17 µM] | activity change, negative = inhibition [2] -0.0772% [at 4.81 µM] | Potency [3] | Potency [4] | outcome [5] | Potency [6] | % pathology change, negative = correction [7] 17.5% [at 4.63 µM] | activity change, negative = inhibition [11] 2.59% [at 4.83 µM] | activity change, negative = inhibition [12] -6.78% [at 4.83 µM] | Potency (Papain (Carica papaya)) | outcome [8] inactive [at 4.96 µM]

Nc1ccc(S(=O)(=O)Nc2ccc(Cl)nn2)cc1
inactive: outcome [1] | outcome [2] | outcome [5] | outcome [10] | Potency [6] | Potency [7] | Potency [11]

O=C(O)[C@@H]1CSCN1
inactive: outcome [1] | outcome [2] | outcome [5] | outcome [10] | Potency [6] | Potency [7] | Potency [11] | outcome [16] | Potency [12] | Potency [8] | Potency [9]

NC1[C@H]2CN(c3nc4c(cc3F)c(=O)c(C(=O)O)cn4-c3ccc(F)cc3F)C[C@@H]12 (some centres undefined)
active: Potency [8] 2.99 µM | Potency [9] 5.31 µM
inactive: outcome [1] | outcome [2] | outcome [5] | outcome [13] | outcome [10] | Potency [14] | Potency [11] | Potency [12]

O=c1cc(CO)occ1O
inactive: outcome [1] | outcome [2] | outcome [5] | outcome [10] | Potency [14] | Potency [15] | Potency [7] | Potency [11] | Potency [12] | Potency [8] | Potency [9]

CC(=O)O[C@@]12CO[C@@H]1C[C@H](O)[C@@]1(C)C(=O)[C@H](O)C3=C(C)[C@@H](OC(=O)[C@H](O)[C@@H](NC(=O)OC(C)(C)C)c4ccccc4)C[C@@](O)([C@@H](OC(=O)c4ccccc4)[C@H]21)C3(C)C
active: Potency [8] 0.0027 µM | Potency [9] 0.0021 µM
inactive: outcome [1] | outcome [2] | outcome [5] | outcome [10] | Potency [6] | Potency [7] | Potency [11] | Potency [12]

O=C(Oc1ccccc1C(=O)O)c1ccccc1O
inactive: outcome [1] | outcome [2] | outcome [5] | outcome [10] | Potency [6] | Potency [7] | Potency [11] | Potency [12] | Potency [8] | Potency [9]

C[C@]12CC[C@@H]3c4ccc(O)cc4CC[C@H]3[C@@H]1CC[C@@H]2OC(=O)CCC1CCCC1
inactive: outcome [1] | outcome [2] | outcome [5] | outcome [10] | Potency [6] | Potency [7] | Potency [11] | Potency [8] | Potency [9]
active: Potency [12] 19 µM

[O-][n+]1cccc(CO)c1
inactive: outcome [1] | outcome [2] | outcome [5] | outcome [10] | Potency [6] | Potency [7] | Potency [11] | Potency [12] | Potency [8] | Potency [9]

Nc1nc2c(ncn2CCC(CO)CO)c(=O)[nH]1
inactive: outcome [1] | outcome [2] | outcome [5] | outcome [10] | Potency [6] | Potency [7] | Potency [11] | Potency [12] | Potency [8] | Potency [9]

COc1cc2[nH]c(=O)[nH]c(=O)c2cc1OC
inactive: outcome [1] | outcome [2] | outcome [5] | outcome [10] | Potency [6] | Potency [7] | Potency [11] | Potency [12] | Potency [8] | Potency [9]

Cn1cc[nH]c1=S
inactive: outcome [1] | outcome [2] | outcome [5] | outcome [10] | Potency [6] | Potency [7] | Potency [11] | Potency [12] | Potency [8] | Potency [9]

NS(=O)(=O)c1cc2c(cc1Cl)NC(CSCc1ccccc1)=NS2(=O)=O
inactive: outcome [1] | outcome [2] | outcome [5] | outcome [10] | Potency [6] | Potency [7] | Potency [8] | Potency [9]
active: Potency [11] 13.8 µM | Potency [12] 5.49 µM

CC(O)COc1ccccc1 (centres undefined)
inactive: outcome [1] | outcome [2] | outcome [5] | outcome [10] | Potency [6] | Potency [7] | Potency [11] | Potency [12] | Potency [8] | Potency [9]

COC(=O)[C@H]1[C@H]2C[C@@H]3c4[nH]c5cc(OC)ccc5c4CCN3C[C@H]2C[C@@H](OC(=O)COc2ccc(OC)cc2)[C@@H]1OC
inactive: outcome [1] | outcome [2] | outcome [5] | outcome [10] | Potency [6] | Potency [7] | Potency [12] | Potency [8] | Potency [9]
active: Potency [11] 9.77 µM
